Jurkat NFkB inh – inhibitors of the PMA/ionomycin-induced NF-kB reporter in Jurkat cells; PMA/ionomycin-induced NF-kB luciferase reporter, luminescence; inhibition, % at 4 µM; actives 0.53% (n = 330,000); AID 435003; in the data active = inhibition above about 50%
TAG inh – inhibitors of triacylglycerol accumulation; H9c2 cells, Nile Red lipid (TAG) fluorescence; cells loaded with 200 µM oleic acid; inhibition, % at 12.5 µM; actives 0.66% (n = 230,000); AID 651582;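 active = pattern-corrected inhibition of lipid staining of at least 50% with the nuclear-stain viability signal not falling by more than 50%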;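 note: 0% = DMSO wells and 100% = triacsin C control wells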
Shn3 3UTR inh – Schnurri-3 reporter inhibition in Clone20 osteoblasts | AID 588674 | Clone20 osteoblast Shn3 3'UTR firefly luciferase, 24 h | actives 0.52% (n = 360,000) | inhibition, % at 12.5 µM;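 active = mean inhibition of at least 75% with every replicate also reaching 75%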;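 note: 0% = median of neutral control wells and 100% = pilot-screen positive control compound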
Gli-Sufu antag – blocks Gli-Sufu signaling in a luciferase reporter; Sufu-KO-LIGHT fibroblasts, Gli luciferase reporter luminescence; inhibition, % at 5 µM; actives 0.74% (n = 340,000); AID 588413;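 active = inhibition above about 55%, limit read from the data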;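 note: 0% = DMSO-treated cells and 100% = wells with medium but no cells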
aSyn UTR inh – 5' untranslated region of α-synuclein, MLPCN primary screen; alpha-synuclein 5'UTR reporter, inhibitor activity; inhibition, % (tested at 7.5 µM); actives 0.82% (n = 300,000); in the data active = inhibition above about 60%;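 note: H4 neuroglioblastoma cells stably carrying SNCA 5'UTR luciferase fusion; 0% = DMSO wells and 100% = positive control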
697 NFkB inh – inhibitors of the PMA/ionomycin-induced NF-kB reporter in 697 B cells. inhibition, % at 4 µM. AID 435022. 697 B-cell NF-kB luciferase reporter, 16 h. actives 0.33% (n = 330,000); in the data active = inhibition above about 35%
* = called active by the depositor; ? = inconclusive; · = no result shown; ! = not active in a repeat. The list is not random: actives were taken first. Their share in the collection is about 2.3%.

SMILES	Jurkat NFkB inh	TAG inh	Shn3 3UTR inh	Gli-Sufu antag	aSyn UTR inh	697 NFkB inh
Cc1ccc(C)c(-c2nc3ccc(N)cc3[nH]2)c1	42	-1	-9	42	-64	-14
O=C(CCNC(=O)c1ccccc1Cl)NCC12CC3CC(CC(C3)C1)C2	1	·	1	-15	25	-8
COc1ccc(C(=O)N/C(=C\c2ccco2)C(=O)OCc2ccco2)cc1	-22	5	-35	5	-17	-31
CCS(=O)(=O)N1CCN(C(=O)c2ccc3nc(C)c(N(C)C(=O)CCc4ccccc4)n3c2)CC1	·	-7	-10	·	·	·
COc1ccc(Oc2c(Cl)cnn(-c3ccc(Cl)c(Cl)c3)c2=O)cc1	5	17	19	1	73*	6
O=C(/C=C/c1cccs1)NC(=S)NNC(=O)c1ccccc1O	-12	-9	70	-3	103*	1
CC(C)(C)C(=O)Nc1cc(S(=O)(=O)Nc2ccc(Cl)cc2)ccc1Cl	-11	·	27	10	17	-24
O=c1c2ccc([N+](=O)[O-])c3cccc(c32)c2nc3ccccc3n12	0	·	·	·	79*	-59
Cn1c(=O)c([N+](=O)[O-])c(Cl)c2ccccc21	·	98	97*	-2	-11	·
COc1ccc(C2CC(C(F)(F)F)n3nc(C(=O)N(C)Cc4cn(C)nc4C)c(Cl)c3N2)cc1 (stereo not drawn)	-2	3	33	0	-17	-26
CCNC(=O)C1CCCN(C(=O)c2ccc(OC)cc2)CC1 (stereo not drawn)	·	-4	-14	·	·	·
Cc1cc(NCc2ccccn2)n2nc(C)c(-c3ccccc3)c2n1	-6	44	40	3	·	0
COC(=O)C1(C)CCC(C(=O)Nc2ccccc2)C1(C)C (stereo not drawn)	3	3	7	5	62*	12
Cc1csc2ncnc(N3CCN(S(=O)(=O)c4cccc(C(F)(F)F)c4)CC3)c12	5	-33	?	68*	-7	-46
O=C(Nc1ccc2nc3n(c(=O)c2c1)CCCCC3)c1cc([N+](=O)[O-])ccc1F	29	·	96*	15	-42	-83
COc1ccc(/C=C/c2nc3ccccc3c(=O)o2)cc1	31	·	57	71*	102*	-37
O=C(Nc1cccc2ccccc12)C12CC3CC(C1)CC(n1cnc([N+](=O)[O-])n1)(C3)C2	-2	3	14	6	73*	0
COC(=O)/C=C/S(=O)(=O)c1ccc(NC(C)=O)cc1	35	·	93*	4	-10	33
COc1ccc(CCCc2nc3ccccc3[nH]2)cc1	-7	-15	-5	-7	-16	-11
N/C(=N\OC(=O)COc1ccc(Cl)cc1Cl)c1ccccn1	-123	·	-12	-93	9	-209
C=C1C(=O)[C@]23C[C@H]1CC[C@H]2[C@]1(C)[C@@H](OC(C)=O)CC[C@@](C)(C(=O)OC)[C@H]1C[C@@H]3OC(C)=O	·	·	96*	·	·	·
CC1(C)Oc2cc3oc(-c4cc(O)cc(O)c4)cc3cc2CC1O (stereo not drawn)	-22	·	46	7	97*	-85
COc1ccc(NC(=O)CCn2nc(C)cc2C)cc1	-27	13	-10	2	5	-30
CCCc1[nH]nc2c1C1(CCN(C(=O)OCc3ccccc3)CC1)C(C#N)=C(N)O2	-16	·	-23	6	15	-8
COc1ccccc1NS(=O)(=O)c1cc(NC(=O)c2cc3ccccc3oc2=O)ccc1C	-13	·	-3	-3	-61	-28
SMILES	Jurkat NFkB inh	TAG inh	Shn3 3UTR inh	Gli-Sufu antag	aSyn UTR inh	697 NFkB inh
CC1=C/C(=N\NC(=S)Nc2cccnc2)CC(C)(C)C1	·	53*	60	8	-25	·
COc1cccc(CNC(=O)c2nnn(CC(=O)Nc3ccc(Br)cc3)c2N)c1	15	·	57	5	86*	28
CCOC(=O)c1c(NC(=O)c2nn(CC)cc2Br)sc(C)c1C	-2	·	84*	17	9	16
CCOC(=O)c1cnc(-n2nc(C)cc2C)nc1NCc1ccc2c(c1)OCO2	-16	8	94*	2	7	-19
COc1cc(Nc2nc(-c3ccccc3)c3cc(C)ccc3n2)cc(OC)c1OC	7	7	84*	18	14	7
CCOc1[nH]n(-c2ccccc2)c(=O)c1C=Nc1ccc(C(=O)OC)cc1	-9	6	-18	-3	-13	-44
Cc1ccc2c(c1)c(/C=C/c1cc[n+](C)cc1)c(C)n2C	46	·	0	57*	44	-3
CCC1=Nc2cc(C(=O)NCCN3CCOCC3)ccc2Sc2ccc(C)cc21	-6	·	3	-5	-22	-10
Cc1ccc(-c2nc(C(Cl)Cl)c3ccccc3n2)cc1	11	109	55	-24	93*	-172
OC[C@H]1O[C@@H](Oc2ccc(O)cc2)[C@H](O)[C@@H](O)[C@@H]1O	·	-6	88*	-10	·	·
CC(C)(C)c1ccc(-c2csc(NNC3=NCCCCC3)n2)cc1	-28	·	4	-3	-78	1
Cc1ccc(NC(=O)c2nc[nH]c2C(=O)NCCCCCNC(=O)OC(C)(C)C)cc1	13	·	25	7	·	2
CCN1CCN(c2cc(C)c3cc(NC(=O)CCC(=O)N4CCN(c5ccccc5)CC4)ccc3n2)CC1	-10	·	16	-3	-38	-35
CC(=NNC(=S)N1CCN(c2ccccn2)CC1)c1nccs1	·	-36	85*	89*	·	·
Fc1ccc(-c2nc3c(-c4ccc(F)cc4)cnn3cc2CCN2CCOCC2)cc1	1	5	-16	21	3	3
O=C(N/N=C(\c1ccccc1)c1ccccn1)c1ccccc1Cl	45	-18	95*	53	68*	-16
O=C(N/N=C/c1sc2ccccc2c1O)c1ccccc1	7	·	77	16	82*	-24
O=C(CCC(=O)N1CCN(c2ccc(F)cc2)CC1)c1ccccc1	-3	·	-14	-9	-12	-7
NC(=S)NN=Cc1nccc2c(N)cccc12	·	-4	86*	·	·	·
Oc1c(CN2CCN(c3ccccn3)CC2)cc(Cl)c2cccnc12	34	116	81	71*	92*	-58
O=C(NCC(=O)N1CCN(c2ccccc2F)CC1)c1ccc(Br)o1	-2	1	-1	-8	-6	-14
Cc1ccc(C(C)C)c(OCc2ccc(C(=O)N/N=C/c3cccc(O)c3O)cc2)c1	·	·	94*	93*	108*	·
Cc1ccc(C(=O)c2c3ccc([N+](=O)[O-])cc3[n+]([O-])n2CCCN)cc1	-10	20	-17	19	63*	-126
CCN=C1NN=C(c2cc(C)n(Cc3ccco3)c2C)CS1	13	-4	37	71*	36	9
CCn1nnc2cc(C(=O)Nc3cc(S(C)(=O)=O)ccc3Cl)ccc21	6	-11	23	-9	-9	16
COc1ccc(OC)c2[nH]c(C(=O)N/N=C/c3ccccc3O)cc12	36	·	93*	59*	4	-16
COc1ccc([N+](=O)[O-])cc1NC(=S)NC(NC(C)=O)C(Cl)(Cl)Cl (stereo not drawn)	0	-10	-1	3	-10	-16
Cc1nc(C)c(-c2csc(Nc3ccc(N)cc3)n2)s1	23	·	-41	12	-42	1
